The supplement of paper PMC10849652
Of roughly 7,900 targets only a part is listed; those with a hit were picked by preference. About 0.6% of all pairs of compound and target were hits. Values without a mark were called inactive.

What was measured:
Test in all cases: log2 fold change, soluble protein after heating vs DMSO (PISA); higher = thermal stabilisation; K562 cells, 10 uM, 30 min; active = over 0.2 and 3.5 SD of the protein, either way, in both replicates (recomputed)
bafetinib = compound: Cc1ccc(NC(=O)c2ccc(CN3CC[C@H](N(C)C)C3)c(C(F)(F)F)c2)cc1Nc1nccc(-c2cncnc2)n1 [bafetinib]
How it was run: (§1)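 Soluble protein was defined as the supernatant after 21,000xg for 90 min. It came from K562 cells at 2×10^6 cells/mL given 10 μM compound for 30 min, heated in aliquots for 3 min across 48°C-58°C, pooled, and extracted in PBS with 0.5% NP-40 at 4°C, and was quantified by TMTpro 16plex LC-MS/MS with equalised channel sums. Thermal stability against control samples, from duplicates, is reported as log2 fold change.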

[1] = compound: Cc1cccc(CC(=O)N2CCc3c2ccc(-c2cn(C)c4ncnc(N)c24)c3F)n1
How it was run: as §1

nilotinib = compound: Cc1cn(-c2cc(NC(=O)c3ccc(C)c(Nc4nccc(-c5cccnc5)n4)c3)cc(C(F)(F)F)c2)cn1 [nilotinib]
How it was run: as §1

[2] = compound: Cc1nc(Nc2n[nH]c3c2CN(C(=O)N[C@H](CN(C)C)c2ccccc2)C3(C)C)c2sccc2n1
How it was run: as §1

dasatinib = compound: Cc1nc(Nc2ncc(C(=O)Nc3c(C)cccc3Cl)s2)cc(N2CCN(CCO)CC2)n1 [dasatinib]
How it was run: as §1

[3] = compound: Cc1ncc(-c2ccnc(Nc3ccc(S(C)(=O)=O)cc3)n2)n1C(C)C
How it was run: as §1

[4] = compound: Cn1cc(-c2ccc3c(c2)CCN3C(=O)Cc2cccc(C(F)(F)F)c2)c2c(N)ncnc21
How it was run: as §1

[5] = compound: Cn1cc(-c2ccc3nnc(C(F)(F)c4ccc5ncccc5c4)n3n2)cn1
How it was run: as §1

tipifarnib = compound: Cn1cncc1[C@@](N)(c1ccc(Cl)cc1)c1ccc2c(c1)c(-c1cccc(Cl)c1)cc(=O)n2C [tipifarnib]
How it was run: as §1

mubritinib = compound: FC(F)(F)c1ccc(/C=C/c2nc(COc3ccc(CCCCn4ccnn4)cc3)co2)cc1 [mubritinib]
How it was run: as §1

[6] = compound: NC(=O)Nc1cc(-c2cccc(F)c2)sc1C(=O)N[C@H]1CCCNC1
How it was run: as §1

[7] = compound: NC(=O)c1cnc(N[C@@H]2CCCC[C@@H]2N)nc1Nc1cccc(-n2nccn2)c1
How it was run: as §1

[8] = compound: NC1(c2ccc(-c3nc4ccn5c(=O)[nH]nc5c4cc3-c3ccccc3)cc2)CCC1
How it was run: as §1

[9] = compound: NCC(=O)Nc1ccc(-n2nc(C(F)(F)F)cc2-c2ccc3c(ccc4ccccc43)c2)cc1
How it was run: as §1

entinostat = compound: Nc1ccccc1NC(=O)c1ccc(CNC(=O)OCc2cccnc2)cc1 [entinostat]
How it was run: as §1

vorinostat = compound: O=C(CCCCCCC(=O)Nc1ccccc1)NO [vorinostat]
How it was run: as §1

citarinostat = compound: O=C(CCCCCCNC(=O)c1cnc(N(c2ccccc2)c2ccccc2Cl)nc1)NO [citarinostat]
How it was run: as §1

silmitasertib = compound: O=C(O)c1ccc2c(c1)nc(Nc1cccc(Cl)c1)c1ccncc12 [silmitasertib]
How it was run: as §1

[10] = compound: O=C1NC(=O)C(c2cnc3ccccn23)=C1c1cn2c3c(cc(F)cc13)CN(C(=O)N1CCCCC1)CC2
How it was run: as §1

[11] = compound: c1cc(OCCN2CCCCC2)cc(-c2n[nH]c3ccc(-c4nnc[nH]4)cc23)c1
How it was run: as §1

UniProt Q15185, sequence (Q15185 whole entry, looked up): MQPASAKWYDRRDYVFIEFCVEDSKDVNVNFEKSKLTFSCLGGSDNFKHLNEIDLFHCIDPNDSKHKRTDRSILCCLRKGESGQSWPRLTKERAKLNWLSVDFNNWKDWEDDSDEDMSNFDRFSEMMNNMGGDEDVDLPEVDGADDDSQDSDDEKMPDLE
UniProt Q96A00, sequence (Q96A00 whole entry, looked up): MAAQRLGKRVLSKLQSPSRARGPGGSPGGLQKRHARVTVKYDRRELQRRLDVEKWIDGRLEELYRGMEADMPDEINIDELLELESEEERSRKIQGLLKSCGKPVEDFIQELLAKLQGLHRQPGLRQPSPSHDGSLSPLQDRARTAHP
UniProt Q86W56, sequence (Q86W56 whole entry, looked up): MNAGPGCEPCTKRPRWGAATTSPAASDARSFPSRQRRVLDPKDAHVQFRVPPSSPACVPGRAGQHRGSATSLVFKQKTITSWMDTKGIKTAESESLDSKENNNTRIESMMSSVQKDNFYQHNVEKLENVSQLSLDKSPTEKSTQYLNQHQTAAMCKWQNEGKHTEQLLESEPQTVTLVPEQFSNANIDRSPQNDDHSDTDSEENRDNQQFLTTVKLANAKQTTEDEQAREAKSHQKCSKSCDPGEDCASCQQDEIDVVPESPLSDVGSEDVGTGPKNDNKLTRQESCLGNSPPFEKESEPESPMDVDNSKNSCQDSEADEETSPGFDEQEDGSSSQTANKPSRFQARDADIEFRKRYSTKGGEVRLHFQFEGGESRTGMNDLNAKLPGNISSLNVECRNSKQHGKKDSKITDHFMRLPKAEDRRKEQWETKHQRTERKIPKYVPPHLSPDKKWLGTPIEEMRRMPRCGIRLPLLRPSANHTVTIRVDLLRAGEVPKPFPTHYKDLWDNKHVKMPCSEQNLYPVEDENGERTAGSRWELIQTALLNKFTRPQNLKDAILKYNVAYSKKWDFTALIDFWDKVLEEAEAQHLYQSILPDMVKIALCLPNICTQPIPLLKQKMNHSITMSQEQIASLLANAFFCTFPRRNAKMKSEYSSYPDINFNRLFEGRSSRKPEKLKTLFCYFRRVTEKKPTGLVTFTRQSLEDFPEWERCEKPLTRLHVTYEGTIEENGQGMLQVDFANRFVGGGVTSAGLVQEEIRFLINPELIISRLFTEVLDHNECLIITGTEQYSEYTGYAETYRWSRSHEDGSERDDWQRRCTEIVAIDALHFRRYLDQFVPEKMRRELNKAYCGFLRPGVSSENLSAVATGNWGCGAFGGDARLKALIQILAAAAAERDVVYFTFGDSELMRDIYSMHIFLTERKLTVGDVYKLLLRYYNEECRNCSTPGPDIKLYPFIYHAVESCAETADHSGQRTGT
UniProt Q5H8A4, sequence (Q5H8A4 whole entry, looked up): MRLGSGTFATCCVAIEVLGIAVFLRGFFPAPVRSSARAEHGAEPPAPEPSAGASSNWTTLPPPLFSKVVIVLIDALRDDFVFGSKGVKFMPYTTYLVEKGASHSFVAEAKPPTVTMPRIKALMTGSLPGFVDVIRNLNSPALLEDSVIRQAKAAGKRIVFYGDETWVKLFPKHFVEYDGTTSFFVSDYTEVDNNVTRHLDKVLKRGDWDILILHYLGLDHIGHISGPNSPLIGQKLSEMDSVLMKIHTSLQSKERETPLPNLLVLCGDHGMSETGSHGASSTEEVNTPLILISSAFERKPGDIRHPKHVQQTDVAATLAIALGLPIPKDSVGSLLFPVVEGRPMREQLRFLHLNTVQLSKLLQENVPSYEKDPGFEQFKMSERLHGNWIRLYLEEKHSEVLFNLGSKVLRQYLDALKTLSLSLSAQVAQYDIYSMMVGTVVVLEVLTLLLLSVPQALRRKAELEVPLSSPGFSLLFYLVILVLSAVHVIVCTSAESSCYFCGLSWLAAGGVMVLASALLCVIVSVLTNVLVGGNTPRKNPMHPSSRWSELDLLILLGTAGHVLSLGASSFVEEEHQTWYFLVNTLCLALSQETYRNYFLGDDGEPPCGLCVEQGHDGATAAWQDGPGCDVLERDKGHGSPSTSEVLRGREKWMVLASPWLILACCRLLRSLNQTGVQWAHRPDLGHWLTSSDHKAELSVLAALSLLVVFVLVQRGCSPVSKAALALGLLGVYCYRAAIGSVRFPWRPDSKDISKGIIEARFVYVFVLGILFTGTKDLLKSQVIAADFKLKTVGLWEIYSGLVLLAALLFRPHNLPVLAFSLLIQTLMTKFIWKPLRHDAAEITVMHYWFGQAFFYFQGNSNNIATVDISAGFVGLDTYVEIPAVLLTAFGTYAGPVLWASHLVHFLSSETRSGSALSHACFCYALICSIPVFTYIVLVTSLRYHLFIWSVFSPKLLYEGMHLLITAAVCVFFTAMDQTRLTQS
UniProt P35998, sequence (P35998 whole entry, looked up): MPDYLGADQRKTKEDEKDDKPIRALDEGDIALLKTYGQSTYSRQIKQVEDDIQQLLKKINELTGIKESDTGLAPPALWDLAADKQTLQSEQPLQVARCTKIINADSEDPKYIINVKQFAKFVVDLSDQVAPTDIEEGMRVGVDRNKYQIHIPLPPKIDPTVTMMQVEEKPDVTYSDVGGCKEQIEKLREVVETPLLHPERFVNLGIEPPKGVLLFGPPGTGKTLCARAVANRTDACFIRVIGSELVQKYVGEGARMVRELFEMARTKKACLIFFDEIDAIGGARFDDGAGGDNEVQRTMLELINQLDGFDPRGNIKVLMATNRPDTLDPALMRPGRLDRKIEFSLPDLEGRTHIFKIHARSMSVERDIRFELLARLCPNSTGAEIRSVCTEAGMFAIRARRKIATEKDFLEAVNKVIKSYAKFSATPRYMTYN
UniProt Q15172, sequence (Q15172 whole entry, looked up): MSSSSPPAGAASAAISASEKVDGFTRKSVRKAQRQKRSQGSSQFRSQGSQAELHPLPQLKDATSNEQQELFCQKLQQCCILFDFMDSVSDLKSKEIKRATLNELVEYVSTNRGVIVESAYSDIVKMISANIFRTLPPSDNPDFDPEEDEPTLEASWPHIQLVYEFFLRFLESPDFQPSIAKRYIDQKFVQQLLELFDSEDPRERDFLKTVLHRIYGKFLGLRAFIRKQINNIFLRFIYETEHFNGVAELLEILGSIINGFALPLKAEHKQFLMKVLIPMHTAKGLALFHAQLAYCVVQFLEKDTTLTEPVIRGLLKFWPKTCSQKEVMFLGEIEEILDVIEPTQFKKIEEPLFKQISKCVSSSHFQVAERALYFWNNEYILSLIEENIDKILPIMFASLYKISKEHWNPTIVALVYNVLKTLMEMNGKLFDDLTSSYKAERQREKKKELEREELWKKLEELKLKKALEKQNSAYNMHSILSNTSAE
UniProt P51665, sequence (P51665 whole entry, looked up): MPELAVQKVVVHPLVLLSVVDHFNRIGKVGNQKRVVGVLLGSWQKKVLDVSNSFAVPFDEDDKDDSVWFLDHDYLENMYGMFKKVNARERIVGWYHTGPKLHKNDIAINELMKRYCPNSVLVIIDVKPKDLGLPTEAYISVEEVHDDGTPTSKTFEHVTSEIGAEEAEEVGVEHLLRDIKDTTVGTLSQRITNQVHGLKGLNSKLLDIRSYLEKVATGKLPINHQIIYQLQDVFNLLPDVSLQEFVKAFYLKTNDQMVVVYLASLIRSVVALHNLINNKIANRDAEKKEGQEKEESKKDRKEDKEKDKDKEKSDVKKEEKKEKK
UniProt Q01970, sequence (Q01970 whole entry, looked up): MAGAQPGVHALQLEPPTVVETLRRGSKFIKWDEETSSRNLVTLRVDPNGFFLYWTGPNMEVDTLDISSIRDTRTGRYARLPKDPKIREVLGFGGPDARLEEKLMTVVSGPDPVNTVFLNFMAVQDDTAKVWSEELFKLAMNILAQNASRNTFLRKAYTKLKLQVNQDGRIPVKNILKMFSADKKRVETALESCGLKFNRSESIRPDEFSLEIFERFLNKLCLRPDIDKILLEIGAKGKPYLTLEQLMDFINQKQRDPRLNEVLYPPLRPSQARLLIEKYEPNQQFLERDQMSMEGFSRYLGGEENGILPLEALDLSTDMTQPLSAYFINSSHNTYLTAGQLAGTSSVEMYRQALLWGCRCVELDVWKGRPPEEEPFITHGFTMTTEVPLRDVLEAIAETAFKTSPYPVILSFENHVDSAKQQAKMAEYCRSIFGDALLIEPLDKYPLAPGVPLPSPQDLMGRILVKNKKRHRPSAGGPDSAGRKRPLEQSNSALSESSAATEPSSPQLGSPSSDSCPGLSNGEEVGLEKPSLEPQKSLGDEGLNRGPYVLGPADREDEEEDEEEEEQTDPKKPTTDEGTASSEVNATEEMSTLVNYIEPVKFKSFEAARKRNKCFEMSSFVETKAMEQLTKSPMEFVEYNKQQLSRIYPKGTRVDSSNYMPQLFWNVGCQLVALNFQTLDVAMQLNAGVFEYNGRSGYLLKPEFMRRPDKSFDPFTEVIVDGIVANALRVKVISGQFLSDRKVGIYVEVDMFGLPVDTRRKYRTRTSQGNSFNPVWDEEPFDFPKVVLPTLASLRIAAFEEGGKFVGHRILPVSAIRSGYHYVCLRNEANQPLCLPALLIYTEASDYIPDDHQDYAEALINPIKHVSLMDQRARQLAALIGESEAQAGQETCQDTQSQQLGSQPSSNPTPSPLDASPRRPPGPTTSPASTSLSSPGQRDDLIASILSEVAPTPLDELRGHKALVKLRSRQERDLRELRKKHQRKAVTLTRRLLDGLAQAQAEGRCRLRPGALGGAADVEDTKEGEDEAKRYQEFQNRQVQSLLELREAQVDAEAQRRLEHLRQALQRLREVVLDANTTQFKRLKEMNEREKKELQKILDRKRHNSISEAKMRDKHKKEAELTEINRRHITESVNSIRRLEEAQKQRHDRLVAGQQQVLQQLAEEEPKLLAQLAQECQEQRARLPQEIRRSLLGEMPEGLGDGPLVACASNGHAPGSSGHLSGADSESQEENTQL
UniProt Q9Y244, sequence (Q9Y244 whole entry, looked up): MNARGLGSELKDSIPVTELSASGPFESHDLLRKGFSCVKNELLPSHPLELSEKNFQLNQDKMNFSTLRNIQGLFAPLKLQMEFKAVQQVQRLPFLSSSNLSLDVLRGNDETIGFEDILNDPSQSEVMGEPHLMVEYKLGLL
UniProt Q15004, sequence (Q15004 whole entry, looked up): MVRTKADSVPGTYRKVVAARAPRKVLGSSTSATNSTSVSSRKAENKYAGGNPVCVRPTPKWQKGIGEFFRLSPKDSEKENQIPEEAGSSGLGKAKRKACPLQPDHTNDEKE

Target	log2 fold change (bafetinib)	log2 fold change [1]	log2 fold change (nilotinib)	log2 fold change [2]	log2 fold change (dasatinib)	log2 fold change [3]	log2 fold change [4]	log2 fold change [5]	log2 fold change (tipifarnib)	log2 fold change (mubritinib)	log2 fold change [6]	log2 fold change [7]	log2 fold change [8]	log2 fold change [9]	log2 fold change (entinostat)	log2 fold change (vorinostat)	log2 fold change (citarinostat)	log2 fold change (silmitasertib)	log2 fold change [10]	log2 fold change [11]
PPP2R5A (UniProt Q15172)	-0.008	0.027	-0.075	-0.039	-0.205	0.006	0.032	0.006	-0.179	0.012	0.098	0.009	-0.254 (active)	-0.013	0.094	0.106	0.114	-0.059	-0.044	-0.021
PPP1R14A (UniProt Q96A00)	-0.058	0.026	-0.01	0.013	0.019	0.026	0.076	-0.055	0	0.033	-0.051	0.101	0.02	0.029	0	0.105	0	-0.089	-0.014	0.018
POMP (UniProt Q9Y244)	-0.097	-0.101	0.142	-0.093	0.006	-0.092	0.079	0.156	0.116	0.01	0.106	0.039	-0.029	-0.024	0.05	-0.066	0.026	0.022	-0.022	-0.01
PSMC2 (UniProt P35998)	0.081	0.029	-0.019	0.044	0.034	-0.018	-0.126	-0.013	0.113	-0.031	0.014	-0.013	0.026	0.091	-0.025	-0.018	-0.04	-0.015	0.087	-0.086
PIGG (UniProt Q5H8A4)	-0.034	0.047	0.083	0.007	-0.013	-0.022	0.004	-0.044	0.012	0.038	-0.046	-0.032	-0.06	0.052	0.039	-0.104	0.052	0.025	-0.019	0.029
PEX7 (UniProt O00628)	0.101	-0.025	-0.047	0.048	-0.025	-0.007	0.05	0.04	0.034	0.085	-0.017	-0.031	-0.022	-0.03	-0.077	0.013	0.074	-0.017	-0.051	0.042
PCLAF (UniProt Q15004)	-0.015	-0.1	-0.027	0.105	0.065	-0.081	-0.112	-0.069	-0.019	-0.095	-0.007	0.035	0.109	0.012	-0.04	-0.045	0.035	-0.009	0.008	-0.066
POLA1 (UniProt P09884)	0.021	0.021	-0.043	-0.033	-0.173	0.01	0.019	0.014	-0.091	0.064	-0.014	-0.068	-0.225	-0.04	0.07	0.054	0.155	0.021	-0.113	0.227
POLR2B (UniProt P30876)	0.024	-0.005	0.079	0.054	-0.055	0.324 (active)	-0.054	-0.006	-0.029	-0.014	-0.054	0.059	-0.043	-0.106	0.061	-0.089	0	0.1	0.09	-0.065
PRKACA (UniProt P17612)	-0.044	0.107	-0.038	0.71 (active)	-0.107	-0.051	0.01	-0.117	-0.036	0.066	0.097	0.048	-0.132	-0.025	-0.019	0.02	0.023	-0.051	0.05	-0.067
PSMD7 (UniProt P51665)	0.075	0.009	0.014	0.065	0.054	-0.033	-0.116	-0.01	0.079	0.019	-0.04	0.001	-0.035	0.029	-0.049	-0.002	-0.048	0.016	0.051	-0.089
PLCB3 (UniProt Q01970)	-0.059	-0.084	-0.104	0.033	-0.092	-0.006	-0.006	0.061	-0.039	0.003	-0.005	-0.086	-0.141	-0.023	0.037	-0.008	-0.007	0.008	0.005	0.064
PARG (UniProt Q86W56)	0.166	0.118	0.004	-0.123	-0.162	-0.025	0.093	-0.015	-0.061	0.061	0.141	0.001	-0.113	-0.013	0.12	0.157	0.067	0.048	0.065	-0.091
PTGES3 (UniProt Q15185)	-0.05	0.028	-0.044	-0.089	-0.142	-0.042	0.034	0.039	-0.119	-0.091	-0.043	-0.006	-0.123	0.017	0.075	0.002	0.111	-0.002	-0.142	0.054
PECAM1 (UniProt P16284)	-0.075	-0.011	0.087	0.097	0.031	0	-0.019	-0.013	0.015	0.022	0.005	0.092	0.034	0.053	-0.13	-0.057	0.033	-0.039	-0.064	-0.023
PRPF38A (UniProt Q8NAV1)	0.048	0.025	-0.006	-0.871 (active)	-0.033	-0.073	-0.011	-0.08	0.036	0.201	-0.039	-0.015	-0.105	-0.006	0.004	0.002	0.152	-0.212	0.095	-0.122
